Some test systems named below: DU-145 prostate; K-562 leukemia; MALME-3M melanoma; MDA-MB-231 breast; RXF 393 renal; SF-268 CNS; SF-295 CNS; SF-539 CNS; UACC-257 melanoma; M14 melanoma.
Holding throughout (experiment): NCI-60 one-dose screen, 48 h (100 = growth as untreated, 0 = no growth, -100 = all killed)
What all share (conditions): 10 µM unless noted

Molecules are shown by their SMILES. The panel holds about 83,000 compounds, 20% with a hit somewhere; the sample as a whole holds those more often.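 The test compound was applied at a single concentration to cells in 96-well plates for 48 hours, and percent growth was recorded.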 Values without a mark were called inactive. Activity calls are given as the source filed them. The calls were made as follows: active = growth percent below 10; inactive = the rest.

On to `COc1ccc(/C(=N\O)c2cc(C)c(OC)c(C)c2)cc1O`, for which the growth in the assay with DU-145 prostate is 29.4%; in the assay with K-562 leukemia it was 12%; in the assay on MALME-3M melanoma, 67%; in the assay with MDA-MB-231 breast it was 24.8%; in the assay with RXF 393 renal, 62.9%; with SF-268 CNS it was 30.4%. The growth in the assay with SF-295 CNS was 29.7%; in the assay on SF-539 CNS it was 2.65% (active); in the assay with UACC-257 melanoma it was 70%; in the assay with M14 melanoma, 13.6%.
Regarding `C#CC[C@@H]1C[C@]2(C)[C@H]3CC[C@@H]4[C@H]5[C@H](C(=C)C)CC[C@]5(C(=O)O)CC[C@@]4(C)[C@]3(C)CC[C@H]2C(C)(C)[C@H]1O`, the growth is 57.4% in the assay on DU-145 prostate; 35.1% in the assay on K-562 leukemia; 53% with MALME-3M melanoma; 20.8% in the assay with MDA-MB-231 breast; 6.63% (active) with RXF 393 renal; 66.5% in the assay on SF-268 CNS. Besides, the growth with SF-295 CNS is 12.8%; in the assay with SF-539 CNS it was 53.8%; with UACC-257 melanoma, 70.9%; with M14 melanoma, 60.3%.
As to `CO[C@@]12C=C[C@@]34CCC(=O)N3c3ccccc3[C@@H](O1)C4C2`, the growth with DU-145 prostate was 111%; in the assay with K-562 leukemia, 97.5%; with MALME-3M melanoma, 98%; in the assay on MDA-MB-231 breast, 100%; with RXF 393 renal, 107%; with SF-268 CNS it was 98.4%. Also, the growth with SF-295 CNS was 109%; with SF-539 CNS it was 102%; in the assay on UACC-257 melanoma, 101%; in the assay on M14 melanoma, 99.5%.
With `C/C(=N/Nc1nc2ccccc2n1C)c1ccccn1`, the growth is 16.2% in the assay with DU-145 prostate; 5.81% (active) with K-562 leukemia; 11.6% in the assay on MALME-3M melanoma; 28.8% with MDA-MB-231 breast; -12.5% (active) with RXF 393 renal; 10.7% in the assay with SF-268 CNS. The growth in the assay on SF-295 CNS is 8.08% (active); in the assay with SF-539 CNS it was 0.5% (active); with UACC-257 melanoma, -29.2% (active); with M14 melanoma, -4.55% (active).
Consider `COc1cc(C)ccc1Oc1nc(Nc2ccc(N3CCOCC3)cc2)ncc1N=Cc1cc(C(F)(F)F)cc(C(F)(F)F)c1`, for which the growth is 83.7% in the assay with DU-145 prostate; 37.7% in the assay on K-562 leukemia; 91.7% in the assay with MALME-3M melanoma; 82.9% with MDA-MB-231 breast; 38.4% in the assay with RXF 393 renal; 69% in the assay with SF-268 CNS. Besides, the growth with SF-295 CNS was 75.8%; with SF-539 CNS it was 73.8%; in the assay with UACC-257 melanoma, 79.2%; in the assay on M14 melanoma, 77.7%.
Consider `N#CC1C(c2ccc(Cl)cc2)=Nc2c(c(-c3ccccc3)nn2-c2ccccc2)C12C(=O)Nc1ccc(Cl)cc12` (stereo not given), for which the growth with DU-145 prostate is 74%; in the assay with K-562 leukemia, 19.1%; with MALME-3M melanoma, 70.3%; with MDA-MB-231 breast, 41.2%; in the assay with RXF 393 renal it was 28.3%; in the assay with SF-268 CNS, 39.1%. Besides, the growth in the assay with SF-295 CNS is 28.1%; with SF-539 CNS it was 43.8%; in the assay with UACC-257 melanoma it was 53.6%; with M14 melanoma, 34.6%.
`CCOC(=O)c1cnn(-c2nc(-c3ccc(F)cc3)c(C#N)c(N3CCOCC3)n2)c1N`: the growth with DU-145 prostate is 102%; in the assay on K-562 leukemia, 91.8%; in the assay with MALME-3M melanoma, 107%; with MDA-MB-231 breast it was 107%; in the assay with RXF 393 renal, 122%; with SF-268 CNS, 98.7%. Further, the growth in the assay with SF-295 CNS is 101%; in the assay on SF-539 CNS, 97.2%; with UACC-257 melanoma it was 106%; with M14 melanoma, 106%.
`CC(=O)Nc1c(C(=O)Nc2ccccc2)sc2nc3c(cc12)C(OC(C)=O)CCC3` (stereo not given): the growth with DU-145 prostate is 105%; with K-562 leukemia, 72.1%; in the assay on MALME-3M melanoma, 89.7%; in the assay on MDA-MB-231 breast, 101%; in the assay on RXF 393 renal, 62.1%; in the assay on SF-268 CNS it was 97.5%. The growth is 32.4% in the assay with SF-295 CNS, 95.8% in the assay on SF-539 CNS, 64.8% in the assay with UACC-257 melanoma and 90.3% with M14 melanoma.
Turning to `CC(C)NS(=O)(=O)c1cccc(-c2ccc3c4c(n(CCCN(C)C)c(=O)c3c2)-c2ccccc2C4=O)c1`, the growth in the assay on DU-145 prostate was 108%; in the assay with K-562 leukemia, -57.8% (active); in the assay on MALME-3M melanoma, 91.6%; in the assay on MDA-MB-231 breast, 83.8%; in the assay with RXF 393 renal it was 96.1%; with SF-268 CNS, 103%. In addition, the growth is 104% in the assay with SF-295 CNS, 90.7% in the assay on SF-539 CNS, 107% with UACC-257 melanoma and 104% in the assay on M14 melanoma.
As for `Nc1ccc(C2=NN(C(=O)c3cc(-c4ccc(Cl)cc4)nc4ccccc34)C(c3ccc(Cl)cc3)C2)cc1` (stereo not given), the growth in the assay on DU-145 prostate is 27.2%; in the assay on K-562 leukemia it was 13.2%; in the assay with MALME-3M melanoma it was 63%; in the assay on MDA-MB-231 breast, 63.2%; in the assay on RXF 393 renal, -4.45% (active); with SF-268 CNS, 55%. The growth in the assay with SF-295 CNS was 18.2%; in the assay on SF-539 CNS, 8.98% (active); with UACC-257 melanoma it was 57.5%; with M14 melanoma, 6.28% (active).
Consider `CC1(C)CC[C@]2(c3nnc(-c4ccncc4)o3)CC[C@]3(C)C(=CC[C@@H]4[C@@]5(C)CCC(=O)C(C)(C)[C@@H]5CC[C@]43C)[C@@H]2C1`, for which the growth in the assay on DU-145 prostate was 91.2%; in the assay with K-562 leukemia it was 62.1%; with MALME-3M melanoma, 86.1%; in the assay with MDA-MB-231 breast it was 87%; in the assay on RXF 393 renal it was 101%; in the assay with SF-268 CNS, 81.5%. For the same compound, the growth in the assay with SF-295 CNS was 79.7%; with SF-539 CNS, 90.7%; in the assay with UACC-257 melanoma, 78.4%; in the assay on M14 melanoma, 84.3%.
`O=C1NC(c2ccc(F)cc2)N=C2C(c3ccccc3)=NOC12` (stereo not given): the growth is 110% in the assay with DU-145 prostate; 105% in the assay with K-562 leukemia; 112% in the assay on MALME-3M melanoma; 115% in the assay on MDA-MB-231 breast; 105% in the assay on RXF 393 renal; 107% in the assay on SF-268 CNS. For the same compound, the growth was 108% with SF-295 CNS, 105% with SF-539 CNS, 96.7% with UACC-257 melanoma and 110% in the assay on M14 melanoma.

Values taken from PubChem BioAssay (NCI).
